An excerpt weighted towards active compounds, which were near 19% of everything screened.
DT40 TDP1 CPT: DT40-hTDP1 cell growth loss with CPT | chicken DT40 Tdp1-/-;hTDP1 cells + 20 nM CPT, ATP luminescence, 48 h | Potency, µM (doses to about 46.2 µM), for inactives: top-dose activity change, negative = growth inhibition, most hits filed as inhibitors | 12% of 420,000 active; further: nearly all actives have a fitted effect of over 55% in size
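Cell growth measured by CellTiter-Glo luminescence after a minimum 48 h, 37 C compound exposure with 20 nM CPT in Tdp1-knockout DT40 cells stably expressing hTDP1, seeded 400/well; qHTS titration format.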
KB-3-1 tox: kills parental KB-3-1 adenocarcinoma cells. KB-3-1 viability, CellTiter-Glo ATP luminescence, 72 h. Potency, µM (highest dose often 46.1 µM), most hits filed as cytotoxic. 1.4% of 400,000 active; further: nearly all actives have a fitted effect of over 60% in size
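Cytotoxicity measured as CellTiter-Glo luminescence after 72 h at 37 C. Compound titrations were pinned onto drug-naive KB-3-1 parental adenocarcinoma cells grown in DMEM with 10% FBS, and normalized data fitted to concentration-response curves.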
HT1080NT lethal: kills 2HG-producing HT-1080-NT fibrosarcoma cells; HT-1080-NT fibrosarcoma viability, CellTiter-Glo ATP luminescence, 48 h; Potency, µM (highest dose often 46.1 µM), without a hit: at the highest dose activity, negative = less viability, hits mostly cytotoxic; 1.6% of 360,000 active;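 further: NT is the 2HG producing partner of a matched IDH1 knockdown line; 0% = DMSO-treated cells and -100% = media-only wells without cells; nearly all actives have a fitted effect of over 55% in size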
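Fibrosarcoma NT cells, 750 per well in 5% FBS RPMI, were exposed to compound for 48 hours. Viability: CellTiter-Glo luminescence.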
KB-V1 MDR tox: kills drug-selected multidrug resistant KB-V1 cells; KB-V1 MDR cells viability, CellTiter-Glo, 72 h; Potency, µM (doses to about 46.1 µM), actives largely listed as cytotoxic; 3.4% of 400,000 active; further: nearly all actives have a fitted effect of over 60% in size
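Following 72 h at 37 degrees C with compound, KB-V1 cell viability was read by CellTiter-Glo luminescence, medium being phenol-red-free DMEM plus 10% FBS; concentration-response parameters came from normalized, curve-fitted qHTS data.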
HT1080 IDH1KD tx: HT-1080 IDH1 knockdown cell toxicity (counter line). HT-1080 IDH1 knockdown viability, ATP luminescence, 48 h. Potency, µM (top dose mostly 46.1 µM), for inactives: top-dose activity, negative = toxicity, most hits filed as cytotoxic. 2% of 360,000 active. AID 686971;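 further: 0% = DMSO wells and -100% = cell-free medium wells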
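Using the IDH1-knockdown HT-1080 line run in the same batch and compound series as the NT line, viability after 48 h at 37 °C was determined by CellTiter-Glo luminescence and expressed as % activity.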
DT40 TDP1 no CPT: qHTS for Inhibitors of human tyrosyl-DNA phosphodiesterase 1 (TDP1): qHTS in cells in absence of CPT | DT40 Tdp1-/- hTDP1 cells, no CPT, ATP luminescence, 48 h | 15% of 420,000 active | AID 686978, 2013 | Potency, µM (highest dose often 46.2 µM), for the others: at the top dose activity change, negative = growth inhibition, hits mostly inhibitors; further: nearly all actives have a fitted effect of over 55% in size
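Chicken DT40 Tdp1-/- cells complemented with human TDP1, screened without camptothecin (DMSO vehicle only), 400 cells/well. Compounds pin-transferred, cells incubated at 37 °C for at least 48 hr. Growth read as ATP-dependent luminescence (CellTiter-Glo, 30 min at RT).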
An asterisk follows results filed as active; i = inactive; ? = inconclusive; . = not tested or not shown. The call rests on the fitted dose curve; in most records, active means well fitted curve in the direction sought with a large enough effect; inconclusive means small, poorly fitted or top-dose-only effect, or another doubt; inactive means no such curve, though single readings can be large; an effect the other way counts as inactive or inconclusive. Unless noted, on the % scale 0 is the no-effect control and ±100 the full control effect; potency means the concentration at half of the fitted maximal effect.

SMILES	DT40 TDP1 CPT	KB-3-1 tox	HT1080NT lethal	KB-V1 MDR tox	HT1080 IDH1KD tx	DT40 TDP1 no CPT
CCc1cnc2c(c1SC(C(C)=O)C(=O)N(C)C)c(=O)n(C)c(=O)n2C (stereo unspecified)	23.1µM*	i	.	i	.	?
COC(=O)C(CCSC)NC(=O)c1c(C)oc2ncn(CC(C)C)c(=O)c12 (stereo unspecified)	-25.5%	i	.	i	.	13µM*
COC(=O)c1cc(CNC(=O)c2ccc(N(C)C)cc2)cc(NC(=O)c2ccccc2Cl)c1	-0.1%	.	.	.	.	-27.5%
CCCCCCCN1C(Nc2ccccc2)=NC[C@@H]1CC(C)C	11.6µM*	?	-2.7%	?	1.5%	16.4µM*
O=C(CCN1CCN(C(c2ccccc2)c2ccccc2)CC1)N/N=C/c1ccc(O)cc1O	6.51µM*	?	?	i	?	5.17µM*
Cc1nn(-c2cc(C)c3ccccc3n2)c2c1C1C(C2)C1(C)C (stereo unspecified)	18.4µM*	i	2.7%	i	-10.8%	?
Cc1ccc(NS(=O)(=O)c2cc3c(cc2N(C)C)CCC(=O)N3)cc1C	.	i	.	i	.	.
CCCCCCCNC(=O)C1(CC2CC(c3ccc(Cl)cc3)=NO2)CCN(C(=O)c2cc(OCC)c(OCC)c(OCC)c2)CC1 (stereo unspecified)	20.6µM*	i	0.0%	i	-9.2%	10.3µM*
CCOC(=O)c1cc(C)n(CC2CCC(C(=O)Nc3ccc(C)c(F)c3)CC2)c1C (stereo unspecified)	?	.	.	.	.	-27.5%
CCC(=O)N1CCc2cc(Br)cc(S(=O)(=O)CCC(=O)NCCc3ccc(Cl)cc3)c21	-26.6%	i	.	i	.	?
CC(=O)c1ccc(NC(=O)c2sc(-n3nc(C)c(CCC(C)C)c3C)nc2C)cc1	-69.9%	i	.	i	.	?
Cc1ccc(Cn2c(=S)[nH]c3ccc(N4CCOCC4)cc3c2=O)o1	?	?	0.9%	?	0.6%	16.4µM*
CCC1(C)Cc2ccccc2-c2nc(NCCO)n(-c3ccccc3)c(=O)c21 (stereo unspecified)	4.11µM*	i	16.9%	?	2.0%	4.61µM*
Cc1c(C(=O)N2CCCC2)sc2ncnc(NCCCN3CCOCC3)c12	9.3%	.	.	.	.	-0.3%
Cc1ccc2oc(-c3ccc(C)c(NC(=O)COc4ccc(Cl)cc4)c3)nc2c1	-29.0%	i	.	i	.	-16.1%
Cc1cccc2nc(CNC(=O)CC3C(=O)NCCN3Cc3cccc(F)c3)cn12 (stereo unspecified)	-1.3%	i	6.2%	i	0.4%	7.4%
O=C(CN1CCN(S(=O)(=O)c2ccc(Cl)c(C(F)(F)F)c2)CC1)NC(=O)NC1CCCCC1	20.6µM*	i	0.7%	i	7.7%	?
CCOc1ccc(-n2c(=O)[nH]cc(C(=O)Nc3ccc(OC)c(OC)c3)c2=O)cc1	-0.6%	i	-1.1%	i	-1.2%	-8.6%
C#CC[N+](C)(C)CC#Cc1ccccc1	-1.9%	?	-19.3%	i	-4.6%	-11.1%
Cc1nc(-c2ccccc2)sc1CCNS(=O)(=O)c1ccccc1	.	i	.	?	.	.
O=C1CC(N2CCOCC2)=NN1c1ccc([N+](=O)[O-])cc1	?	i	-6.1%	i	-9.6%	25.9µM*
COc1ccc(Cn2c(=S)[nH]c3cc(C(=O)N4CCN(c5ccccc5)CC4)ccc3c2=O)cc1	?	i	12.8%	i	10.0%	?
COc1ccc(C(=O)C2C(=O)C(=O)N(Cc3ccco3)C2c2cccs2)cc1 (stereo unspecified)	-26.5%	?	.	?	.	-11.6%
CCCNC(=O)C(Cc1cccc(Cl)c1)NC(=O)c1ccccc1 (stereo unspecified)	?	i	-8.1%	i	-3.1%	-28.3%
COC(=O)C[C@H]1c2cc(F)ccc2S(=O)(=O)N1c1ccc(N(C)C)cc1	?	?	-1.0%	?	6.4%	13µM*
SMILES	DT40 TDP1 CPT	KB-3-1 tox	HT1080NT lethal	KB-V1 MDR tox	HT1080 IDH1KD tx	DT40 TDP1 no CPT
CCCCc1ccc(Nc2nc(N3CCOCC3)nc(N3CCOCC3)n2)cc1	?	i	-20.9%	i	?	?
C1CC(=NN=C2CCSCC2)CCS1	9.7%	i	7.2%	i	-2.9%	-15.0%
COc1ccc(NC(=O)CN(C)C(=O)c2ccc(S(=O)(=O)N3CCOCC3)cc2)cc1	-15.1%	i	-0.6%	?	1.5%	-23.6%
CC(C)(C)C1CCc2oc3ccc(NS(=O)(=O)c4cc(Cl)ccc4Cl)cc3c2C1 (stereo unspecified)	25.9µM*	.	.	.	.	?
CCCOc1ccc(C(=O)NNC(=S)NC(=O)c2cccs2)cc1	23.1µM*	?	?	?	20.6µM*	18.4µM*
O=C(Nc1ccc(Cl)cc1)Nn1cnnc1	-22.5%	i	3.2%	i	5.6%	-3.5%
COCCNC(=O)C1CCCN(Cc2cccc(C(F)(F)F)c2)CC1 (stereo unspecified)	14.2%	i	21.2%	i	19.7%	-4.0%
COc1ccc(CCNC(=O)/C=C/c2ccc(C)cc2)cc1OC	-17.6%	i	6.2%	i	-8.6%	?
CCN(CCCNC(=O)CC(C(=O)N1CCc2ccccc21)n1ccnc1)c1cccc(C)c1 (stereo unspecified)	-24.2%	i	-2.2%	11.6µM*	?	-13.7%
CC(C)c1cnc2c(c1SCc1ccc([N+](=O)[O-])cc1)c(=O)n(C)c(=O)n2C	?	.	.	.	.	8.2µM*
Cc1ccc(-n2ncc(C(=O)NCCN3CCN(C)CC3)c2C2CCN(C(=O)OC(C)(C)C)CC2)c(C)c1	-27.3%	i	.	?	.	?
CCOc1ccc(-c2cnc(NCc3ccc(C(F)(F)F)cc3)n2C)cc1	5.17µM*	.	.	.	.	5.8µM*
c1ccc(C(c2ccccc2)c2noc(CN3CCN(CC4CC4)CC3)n2)cc1	14.6µM*	i	-2.5%	i	-14.1%	?
O=C(COC(=O)COc1ccccc1)NC12CC3CC(CC(C3)C1)C2	-17.5%	i	-7.1%	i	-7.0%	-25.8%
CC1(C)Nc2cccc3c(N=Nc4ccc(N=Nc5ccccc5)c5ccccc45)ccc(c23)N1	?	i	.	?	.	11.2µM*
CC1(C(=O)NS(=O)(=O)c2ccc3ccccc3c2)CCN1C(=O)Cc1ccc(-c2ccccc2)cc1 (stereo unspecified)	-8.7%	i	-2.7%	i	-3.1%	-17.0%
CC(=O)Nc1ccc(N2C(=O)c3ccc(C(=O)Nc4nnc(SCc5ccc(F)cc5)s4)cc3C2=O)cc1	-21.3%	i	0.5%	i	3.2%	?

Compound activity: PubChem BioAssay, National Center for Advancing Translational Sciences (NCATS)
